Calls of active or inactive are those of the source.
How the values were obtained:
[1] = system: PRMT1 (protein arginine N-methyltransferase 1); experiment: PRMT1 binders on small-molecule microarrays, primary screen, biochemical, small-molecule microarray, 635 nm fluorescence (AID 1088); details: small-molecule microarray binding, higher = more signal;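 note: binding of Prmt1 protein to compounds spotted on small-molecule microarray slides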
[2] = yeast growth modulation, basal conditions, primary screen, YJM789 clinical isolate, OD600, 24 h (AID 1089);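 note: growth of clinical yeast isolate S. cerevisiae YJM 789 seeded 1000 cells per well; test concentration not given here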; details: S. cerevisiae YJM789 growth, higher = more signal, called active from +8 up or from −8 down
[3] = fission yeast growth modulation, primary screen, strain 972, OD600, 24 h, no modulator (AID 1090);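 note: basal condition with compound alone and no growth modifier present; test concentration not given here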; details: S. pombe 972 growth, higher = more signal, called active from +8 up or from −8 down
[4] = S. cerevisiae growth modulation with rapamycin, primary screen, strain BY4716, OD600, 96 h (AID 1091); details: higher = more signal, called active from +8 up or from −8 down; note: test concentration not given here
[5] = target: Torsin-1A-interacting protein 2 (Homo sapiens) (UniProt Q8NFQ8); experiment: LULL1 binders on small-molecule microarray, primary screen, cell lysate, human LULL1 lysate, 635/667 nm fluorescence (AID 1092); details: hLULL1 lysate binding, 635 nm fluorescence, higher = more signal;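 note: probe is lysate of COS7 cells overexpressing human LULL1; score merges per-feature 667 nm fluorescence with signal-to-noise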
Sequence of Torsin-1A-interacting protein 2 (Homo sapiens) (Q8NFQ8 whole entry, looked up): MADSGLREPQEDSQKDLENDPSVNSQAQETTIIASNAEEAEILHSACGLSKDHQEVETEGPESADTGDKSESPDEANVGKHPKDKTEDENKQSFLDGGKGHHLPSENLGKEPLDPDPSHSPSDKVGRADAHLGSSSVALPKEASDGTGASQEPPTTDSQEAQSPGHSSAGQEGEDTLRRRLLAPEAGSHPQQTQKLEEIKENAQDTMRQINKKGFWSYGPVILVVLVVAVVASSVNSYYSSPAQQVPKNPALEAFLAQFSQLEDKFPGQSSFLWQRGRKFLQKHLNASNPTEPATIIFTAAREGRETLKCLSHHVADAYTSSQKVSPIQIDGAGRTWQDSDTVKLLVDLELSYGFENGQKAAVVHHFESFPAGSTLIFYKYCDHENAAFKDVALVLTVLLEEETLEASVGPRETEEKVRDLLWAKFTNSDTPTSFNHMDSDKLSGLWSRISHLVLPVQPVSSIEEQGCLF

[6] = E. coli growth modulation, two-sided OD650, primary screen, E. coli filamentation project, strain DRC41, 24 h (AID 1093); details: OD650, 24 h, higher = more signal, called active from +8 up or from −8 down;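 note: MC1000 strain lacking acrAB efflux and sulA so SOS filamentation is blocked; test concentration not given here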
[7] = small-molecule microarray binders of probe aLefty2, primary screen, biochemical, biotinylated probe, 635/667 nm fluorescence (AID 1094); details: higher = more signal;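 note: score merges spot fluorescence near 667 nm with spot signal-to-noise ratio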
[8] = system: Noggin (protein binding on small-molecule microarray); experiment: Noggin binders on small-molecule microarray, primary screen, biochemical, 635/667 nm fluorescence (AID 1095); details: 635 nm fluorescence, higher = more signal;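 note: score merges 667 nm feature fluorescence with signal to noise over triplicate slides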
[9] = target: Neurogenic locus notch homolog protein 3 (Homo sapiens) (UniProt Q9UM47); experiment: NOTCH3 binders on small-molecule microarray, primary screen, biochemical, 635/667 nm fluorescence (AID 1096); details: NOTCH3 binding, 635 nm fluorescence, higher = more signal
Sequence of Neurogenic locus notch homolog protein 3 (Homo sapiens) (Q9UM47 whole entry, looked up): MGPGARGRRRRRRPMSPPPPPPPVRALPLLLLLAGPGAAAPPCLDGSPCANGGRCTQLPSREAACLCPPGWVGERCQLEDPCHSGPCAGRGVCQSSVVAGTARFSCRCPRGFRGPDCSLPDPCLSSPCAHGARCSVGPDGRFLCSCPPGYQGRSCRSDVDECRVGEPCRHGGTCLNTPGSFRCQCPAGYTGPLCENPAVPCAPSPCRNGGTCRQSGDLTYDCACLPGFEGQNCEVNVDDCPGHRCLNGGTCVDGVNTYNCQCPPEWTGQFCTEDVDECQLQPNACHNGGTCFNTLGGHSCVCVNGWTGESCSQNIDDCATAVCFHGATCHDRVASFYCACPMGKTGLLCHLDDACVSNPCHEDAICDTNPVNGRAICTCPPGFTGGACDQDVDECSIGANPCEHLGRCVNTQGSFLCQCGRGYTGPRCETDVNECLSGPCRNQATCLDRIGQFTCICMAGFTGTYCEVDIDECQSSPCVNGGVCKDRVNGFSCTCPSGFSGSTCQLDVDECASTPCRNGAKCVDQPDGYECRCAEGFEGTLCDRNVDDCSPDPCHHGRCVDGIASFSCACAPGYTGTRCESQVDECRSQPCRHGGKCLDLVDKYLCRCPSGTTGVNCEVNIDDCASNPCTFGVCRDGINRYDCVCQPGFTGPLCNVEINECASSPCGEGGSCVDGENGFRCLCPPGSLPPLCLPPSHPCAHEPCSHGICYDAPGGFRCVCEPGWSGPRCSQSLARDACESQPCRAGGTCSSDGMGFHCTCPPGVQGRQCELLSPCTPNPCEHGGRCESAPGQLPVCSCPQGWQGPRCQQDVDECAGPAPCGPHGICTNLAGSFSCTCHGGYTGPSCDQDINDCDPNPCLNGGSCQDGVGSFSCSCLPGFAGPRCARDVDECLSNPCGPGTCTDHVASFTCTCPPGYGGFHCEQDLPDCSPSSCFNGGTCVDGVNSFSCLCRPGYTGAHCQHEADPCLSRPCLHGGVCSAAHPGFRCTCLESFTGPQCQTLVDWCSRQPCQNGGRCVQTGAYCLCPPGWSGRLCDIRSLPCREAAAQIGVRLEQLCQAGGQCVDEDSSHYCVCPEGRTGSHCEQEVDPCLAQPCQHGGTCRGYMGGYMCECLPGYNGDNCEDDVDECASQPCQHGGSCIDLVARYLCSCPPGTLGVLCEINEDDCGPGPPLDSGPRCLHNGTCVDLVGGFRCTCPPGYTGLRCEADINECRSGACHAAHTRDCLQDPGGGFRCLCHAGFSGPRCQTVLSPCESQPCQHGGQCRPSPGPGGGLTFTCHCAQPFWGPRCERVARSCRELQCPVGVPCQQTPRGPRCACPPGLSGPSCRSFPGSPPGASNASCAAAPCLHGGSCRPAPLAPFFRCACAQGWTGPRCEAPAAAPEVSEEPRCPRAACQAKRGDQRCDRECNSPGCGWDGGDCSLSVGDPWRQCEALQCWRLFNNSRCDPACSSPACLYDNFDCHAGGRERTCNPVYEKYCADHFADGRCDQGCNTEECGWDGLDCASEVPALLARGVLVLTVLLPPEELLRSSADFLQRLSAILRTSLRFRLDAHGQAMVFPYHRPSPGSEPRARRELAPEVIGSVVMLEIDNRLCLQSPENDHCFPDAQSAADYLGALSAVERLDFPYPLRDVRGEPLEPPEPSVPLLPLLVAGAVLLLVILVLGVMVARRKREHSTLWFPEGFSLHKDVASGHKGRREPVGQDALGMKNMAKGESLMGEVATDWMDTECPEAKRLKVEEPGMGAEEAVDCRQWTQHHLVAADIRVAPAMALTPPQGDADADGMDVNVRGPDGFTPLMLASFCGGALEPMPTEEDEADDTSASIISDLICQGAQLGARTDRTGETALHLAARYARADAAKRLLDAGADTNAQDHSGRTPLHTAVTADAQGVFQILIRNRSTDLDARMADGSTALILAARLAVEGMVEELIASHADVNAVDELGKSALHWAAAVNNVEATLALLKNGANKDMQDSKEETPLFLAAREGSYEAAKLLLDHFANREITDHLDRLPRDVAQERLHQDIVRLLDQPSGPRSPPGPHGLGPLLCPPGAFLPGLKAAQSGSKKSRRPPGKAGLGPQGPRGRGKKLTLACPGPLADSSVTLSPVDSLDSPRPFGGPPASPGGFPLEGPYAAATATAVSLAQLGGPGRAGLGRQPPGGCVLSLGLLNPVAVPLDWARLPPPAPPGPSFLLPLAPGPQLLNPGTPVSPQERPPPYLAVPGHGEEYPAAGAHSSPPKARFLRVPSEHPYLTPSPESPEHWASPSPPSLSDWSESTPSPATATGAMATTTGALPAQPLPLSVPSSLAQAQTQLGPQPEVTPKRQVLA

[10] = small-molecule microarray binders of probe aEGFR, primary screen, biochemical, biotinylated probe, 635/667 nm fluorescence (AID 1097); details: higher = more signal;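 note: probe is a biotinylated anti-EGFR antibody binding compounds printed on slides; score combines fluorescence near 667 nm and signal to noise of each spot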

Row | SMILES | composite z-score [1] | z-score [2] | z-score [3] | z-score [4] | composite z-score [5] | z-score [6] | composite z-score [7] | composite z-score [8] | composite z-score [9] | composite z-score [10]
1 | O=C1CCCC=C1C(O)CCOCc1ccccc1 (stereo not given) | -0.195 | -0.385 (inactive) | -0.82 (inactive) | -1.15 (inactive) | -1.08 | -0.546 (inactive) | -0.224 | 0.355 | -0.834 | -0.0828
2 | CCOC(=O)CCN1C(=O)[C@H]2[C@H]3[C@H](O)[C@H](O)CC(=NOC[C@@H](O)COCc4ccco4)[C@H]3CC[C@H]2C1=O | 1.46 | -0.114 (inactive) | -3.86 (inactive) | -0.86 (inactive) | 0.756 | 0.09 (inactive) | -0.188 | 0.474 | 0.921 | 0.0649
3 | Cc1ccc(S(=O)(=O)N[C@@H]2COC(=O)[C@H](C)COC(=O)CC=C[C@H]2C)cc1 | -0.365 | 1.4 (inactive) | 1.05 (inactive) | 1.2 (inactive) | -0.366 | -0.234 (inactive) | -0.18 | 0.984 | 0.566 | -0.215
4 | Cc1ccc(S[C@]2(C(=O)NCC(F)(F)F)CC(=O)N(Cc3ccccc3Cl)[C@@H]2c2ccc(CO)cc2I)cc1 | 1.33 | 0.294 (inactive) | -3.18 (inactive) | 1.06 (inactive) | 2.34 | 0.492 (inactive) | -0.0998 | -1.07 | -0.573 | -0.284
5 | CCCCCCc1nc(CCCc2cc3c(c(CCCCCC)n2)[Si](C(C)C)(C(C)C)O[C@H]3c2ccccc2)cc2c1[Si](C(C)C)(C(C)C)O[C@H]2c1ccccc1 | 0.0913 | -0.449 (inactive) | -0.643 (inactive) | -0.146 (inactive) | -0.769 | -1.43 (inactive) | -0.233 | 0.522 | 0.279 | -0.11
6 | CC(C)=CCCC(C)=CCON=C1[C@H]2CCn3c(=O)n(C)c(=O)n3[C@H]2[C@H](O)[C@@H]2O[C@H]12 | 1.14 | -0.0766 (inactive) | 0.418 (inactive) | 0.407 (inactive) | 0.393 | 0.604 (inactive) | 0.0315 | 1.18 | 0.651 | 0.081
7 | CN1C(=O)C2C=CC(C(O)c3ccc(I)cc3)N(NC(=O)OC(C)(C)C)C2C1=O (stereo not given) | 0.896 | 0.725 (inactive) | -0.424 (inactive) | 0.931 (inactive) | 3.21 | -1.07 (inactive) | 0.0607 | 0.17 | 1.04 | 0.157
8 | COC(=O)[C@@]1(Cc2ccccc2)[C@H]2c3cc(C(=O)N4CCCC4)n(Cc4ccccn4)c3C[C@H]2CN1C(=O)c1ccccc1 | 1.57 | 0.263 (inactive) | 0.296 (inactive) | 0.513 (inactive) | 4 | -0.301 (inactive) | 0.614 | 0.856 | 1.14 | 0.211
9 | C[C@@H]1CC[C@H]2C(=O)O[C@H](COc3ccc(C(C)(C)C)cc3)CN2[C@H]1c1ccc(Br)cc1 | -0.59 | 1.55 (inactive) | 0.406 (inactive) | 1.4 (inactive) | -0.121 | -0.756 (inactive) | -0.291 | -0.273 | -0.428 | -0.122
10 | CC(C)(C)N1C(=O)[C@H]2[C@H]3[C@H](O)[C@H](O)CC(=NOCc4ccccc4)[C@@H]3CC[C@H]2C1=O | 0.966 | -1.86 (inactive) | -0.752 (inactive) | -0.715 (inactive) | 1.16 | -0.207 (inactive) | -0.0574 | 0.524 | 0.63 | 0.328
11 | NCCCCCNC(=O)[C@@H]1C[C@@H]2C(=O)N3CCC[C@H]3C(=O)N2[C@@H]1c1cccc(OCCO)c1 | 1.35 | -0.486 (inactive) | -0.703 (inactive) | -0.652 (inactive) | 1.41 | -0.104 (inactive) | 0.948 | 0.989 | 0.613 | 0.364
12 | CC(=O)O[C@H]1C2=C(C(=O)[C@@H]3O[C@@H]31)[C@H]1C(C)O[C@@H]2[C@@]23C(=O)[C@@H]4O[C@@H]4[C@@H](O)C2=CO[C@H](C)[C@@H]13 (stereo not given in full) | 0.417 | 0.014 (inactive) | -0.361 (inactive) | 0.465 (inactive) | -0.0273 | 0.16 (inactive) | -0.265 | -0.0408 | 0.0275 | -0.0671
13 | C=CCNC(=O)[C@H]1[C@@H]2C(=O)O[C@@H](c3ccccc3)[C@@H](c3ccccc3)N2[C@@H](c2ccc(O)cc2)[C@]12C(=O)N(C(=O)OCCOC)c1ccc(C#CC3=CCCCC3)cc12 | 1.54 | 0.576 (inactive) | 0.111 (inactive) | 1.12 (inactive) | 3.14 | 0.111 (inactive) | 0.862 | 1.78 | 1 | -0.21
14 | COc1ccccc1CN1C(=O)c2ccccc2[C@@]2(Cc3ccccc3N(C(C)C)C2=O)[C@@H]1c1ccc(CO)cc1 | 0.303 | -1.69 (inactive) | -0.373 (inactive) | -1.34 (inactive) | -0.114 | 1.26 (inactive) | -0.0999 | -0.0723 | -0.186 | -0.194
15 | CCc1cc2c(nc1CC)CCN(CCC(C)=NOC[C@@H](O)[C@H]1O[C@@H]3OC(C)(C)O[C@@H]3[C@H]1O)C2 | 0.85 | -1.63 (inactive) | 0.24 (inactive) | -0.282 (inactive) | 0.767 | 0.71 (inactive) | -0.175 | 0.276 | 0.0003 | -0.0343
16 | C=COC[C@H]1CN2[C@@H](CC[C@@H](C)[C@@H]2c2ccc(Br)cc2)C(=O)O1 | 1.4 | -2.69 (inactive) | -4.68 (inactive) | -1.52 (inactive) | 1.99 | -0.0786 (inactive) | -0.155 | 0.372 | 0.521 | 0.0402
17 | COC(=O)[C@H](C)NC(=O)[C@@H](C)CO | 1.46 | 0.0198 (inactive) | -0.0164 (inactive) | 0.669 (inactive) | 1.68 | -0.8 (inactive) | -0.0607 | 0.67 | 1.07 | -0.0578
18 | O=C1C[C@@H](O)[C@@H](O)[C@@H]2[C@@H]3C(=O)N(c4ccc(F)cc4F)C(=O)[C@@H]3CC[C@@H]12 | 0.306 | -0.168 (inactive) | -0.413 (inactive) | -0.0694 (inactive) | 0.662 | 0.315 (inactive) | 0.0424 | 0.438 | 0.65 | -0.109
19 | CCCCC(=C=CC[C@H](O)c1ccccc1OCCO)C[C@H](O)COCc1ccccc1 | -0.0855 | 0.115 (inactive) | -0.729 (inactive) | -0.659 (inactive) | 1.03 | 0.0754 (inactive) | -0.145 | -0.142 | -0.171 | -0.12
20 | CO[C@H]([C@@H](C)[C@H](OC)c1ccccc1)[C@H](C)[C@@H](OC)[C@H](C)C(C)=O | -0.694 | 0.474 (inactive) | -0.0357 (inactive) | -0.175 (inactive) | -0.391 | 0.243 (inactive) | -0.0159 | -0.233 | -0.177 | -0.0996
21 | C#CCCCON=C1C[C@@H](O)[C@@H](O)[C@@H]2[C@@H]3C(=O)N(CCC(=O)OCC)C(=O)[C@@H]3CC[C@@H]12 | -0.683 | -0.969 (inactive) | 0.068 (inactive) | -0.664 (inactive) | 0.654 | 0.827 (inactive) | 0.706 | -1.1 | -1.01 | -0.152
22 | CO[C@@H]1COC(=O)CC=C[C@@H](C)[C@H](OC)COC(=O)[C@H](COCc2ccccc2)NC(=O)CC=C[C@H]1C | 0.234 | 0.122 (inactive) | -0.556 (inactive) | -0.0857 (inactive) | -1.32 | 0.024 (inactive) | -0.185 | 0.846 | -0.778 | -0.231
23 | CC1CC/C=C\[C@H]2OC34C=CCN(Cn5nnc6ccccc65)C(=O)[C@H]3N(CCO)C(=O)[C@@H]4C2C(=O)O1 (stereo not given in full) | 0.754 | -1.71 (inactive) | -1.64 (inactive) | -1.99 (inactive) | 3.32 | 2.92 (inactive) | -0.0819 | -1.08 | -0.695 | -0.424
24 | COCC1=C2[C@@H](CCc3ccccc3)OB(O)C[C@@H]2n2c(=O)n(-c3ccccc3)c(=O)n2C1 | -0.162 | 0.114 (inactive) | -0.591 (inactive) | -0.644 (inactive) | 0.332 | 0.203 (inactive) | -0.166 | 0.264 | -0.26 | -0.145
25 | COCCCNC(=O)[C@]1(Cc2ccccc2)N=C(c2ccc(OCCCO)cc2)O[C@@H]1c1ccccc1 | 1.44 | -1 (inactive) | -1.32 (inactive) | -1.41 (inactive) | 3.61 | -0.806 (inactive) | 0.0814 | 0.468 | 0.129 | -0.0594
26 | CCCC[C@@H]1C[C@H]1[C@@H](NS(=O)(=O)c1cccc2cccnc12)c1ccc(-c2ccccc2)cc1 | -1.42 | 0.0994 (inactive) | 1.16 (inactive) | 0.676 (inactive) | 1.26 | -0.781 (inactive) | 0.0141 | -0.696 | 0.32 | -0.0728
27 | COc1ccc([Si](C)(C)[C@H]2[C@H](CC(=O)N3CCC[C@H]3CO)O[C@@]3(C(=O)N(Cc4cccc(N5C(=O)COc6ccccc65)c4)c4ccccc43)[C@@H]2C)cc1 | 1.41 | -2.58 (inactive) | -0.769 (inactive) | -0.827 (inactive) | 2.25 | 1.43 (inactive) | -0.166 | 1.61 | 1.14 | -0.142
28 | CCCNC(=O)OC[C@H]1O[C@H](CCON=CC[C@@H]2C=C[C@H](OC(C)=O)[C@@H](COC(C)=O)O2)C=C[C@@H]1Oc1ccc(OC)cc1 | 1.18 | -0.704 (inactive) | 0.115 (inactive) | 0.023 (inactive) | 0.667 | 0.457 (inactive) | -0.0159 | 0.643 | 0.249 | 0.0486
29 | CO[C@H]1COC(=O)[C@@H]2CCCN2C(=O)[C@@H](C)COC(=O)CC=C[C@@H]1C | 1.47 | -0.62 (inactive) | 0.0569 (inactive) | -1.53 (inactive) | -0.652 | 0.264 (inactive) | -0.238 | 0.927 | 0.665 | 0.0082
30 | COCCCNC(=O)[C@@]1(C)c2ccccc2C(=O)N(Cc2ccc(OC(F)(F)F)cc2)[C@H]1c1ccc(CO)cc1 | 0.289 | -0.0965 (inactive) | 0.203 (inactive) | -0.35 (inactive) | -0.0493 | 0.93 (inactive) | 0.134 | -0.598 | -0.519 | 0.146
